Assay outcomes (PubChem)
Sampled rows, rich in hits. Any-hit rate of the full collection: about 6.8%.
KB-3-1 tox: qHTS assay for MDR1-selective chemotherapeutics: Primary screen using the parental adenocarcinoma cell KB-3-1; Potency, µM (series often up to 46.1 µM), actives largely listed as cytotoxic; 400,000 tested, 1.4% active; KB-3-1 viability, CellTiter-Glo ATP luminescence, 72 h; further: nearly all actives have a fitted effect of over 60% in size
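Cells are dispensed, compounds pinned in, plates held at 37 °C for 72 h, then CellTiter-Glo is added and luminescence read after 10 minutes. Cell line: parental KB-3-1 in phenol-red-free DMEM, 10% FBS.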
TSG101-PTAP inh: qHTS Assay for Iinhibitors of HIV-1 Budding by Blocking the Interaction of PTAP/TSG101 | Tumor susceptibility gene 101 protein (Homo sapiens), Q99816 | Fluorescence polarization, FITC-PTAP peptide / Tsg101 binding | Potency, µM (doses to about 115 µM), hits mostly inhibitors | 340,000 tested, under 10 active; active means well fitted inhibition curve with a large enough effect in the main read-out, with a control signal flat, not every such curve was filed as active; inconclusive means small, poorly fitted or top-dose-only effect, or effect the other way, or a change in a side signal; inactive means no such curve, though single readings can be large or run the other way
Target sequence (Q99816 whole entry, looked up): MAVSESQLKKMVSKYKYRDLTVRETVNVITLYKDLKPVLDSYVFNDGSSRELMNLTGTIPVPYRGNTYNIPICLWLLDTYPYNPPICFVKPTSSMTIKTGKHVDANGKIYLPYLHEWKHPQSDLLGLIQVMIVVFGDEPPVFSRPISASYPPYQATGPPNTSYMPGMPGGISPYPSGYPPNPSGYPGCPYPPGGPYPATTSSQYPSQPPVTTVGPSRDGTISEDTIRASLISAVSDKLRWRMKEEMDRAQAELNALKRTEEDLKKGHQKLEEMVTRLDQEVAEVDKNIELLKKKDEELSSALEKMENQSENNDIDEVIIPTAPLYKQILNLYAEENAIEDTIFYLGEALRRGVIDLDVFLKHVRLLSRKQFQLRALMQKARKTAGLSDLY
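Fluorescence polarization binding of Tsg101 binding domain (10 uM final) to FITC-labeled PTAP peptide (50 nM final) in HEPES pH 7.5 buffer with NaCl, Tween 20, EDTA, TCEP. Compounds added before peptide; binding 20 min at RT.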
PINK1 modulator: A Quantitative High throughput Screen to Identify Chemical Modulators of PINK1 Expression; 410,000 tested, 0.2% active; Potency, µM (top dose mostly 76.6 µM), actives largely listed as activators; PINK1 immunofluorescence, high-content cytometry, 24 h; active means well fitted activation curve with a large enough effect; inconclusive means small, poorly fitted or top-dose-only effect; cell line not stated here; further: nearly all actives have a fitted effect of over 65% in size
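PINK1 protein level read as immunofluorescence by microplate cytometer in a fixed, stained stable cell line after 24 h exposure to five compound concentrations, with CCCP as control.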
MCF10A rerep: A quantitative high throughput screen for small molecules that induce DNA re-replication in MCF 10a normal breast cells; MCF 10A DNA re-replication, Hoechst nuclear intensity, 48 h; Potency, µM (titrated, usually from 46.1 µM), actives largely listed as activators; 350,000 tested, 2.9% active; AID 624296, 2012; further: nearly all actives have a fitted effect of over 50% in size
SW480 rerep: A quantitative high throughput screen for small molecules that induce DNA re-replication in SW480 colon adenocarcinoma cells | SW480 DNA re-replication, Hoechst DNA content imaging, 48 h | Potency, µM (titrated, usually from 46.1 µM), usual class: activators | 340,000 tested, 1.8% active; further: nearly all actives have a fitted effect of over 55% in size
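First, 250 cells per well were seeded. Next, compound or vehicle (23 nL) was pinned in, plates sat 48 hr at 37 C. Finally Hoechst was added for 40 min before fluorescence scanning.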
KB-V1 cytotox: qHTS assay for MDR1-selective chemotherapeutics: Primary screen using the drug-selected MDR subline cells KB-V1 | KB-V1 MDR cells viability, CellTiter-Glo, 72 h | 400,000 tested, 3.4% active | Potency, µM (doses to about 46.1 µM), usual class: cytotoxic; further: nearly all actives have a fitted effect of over 60% in size
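Potencies derive from concentration-effect curves fitted to normalized luminescence (CellTiter-Glo) of KB-V1 cells treated for 72 h at 37 degrees C in phenol-red-free DMEM containing 10% FBS.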
Hits are given with their value; ! = a repeat was not active. Unless noted, the call rests on the fitted dose curve; in most records, active means well fitted curve in the direction sought with a large enough effect; inconclusive means small, poorly fitted or top-dose-only effect, or another doubt; inactive means no such curve, though single readings can be large; an effect the other way counts as inactive or inconclusive.

CN(C)/C=C1/Sc2ccccc2C1=O was read as KB-3-1 tox inactive, TSG101-PTAP inh inactive, PINK1 modulator inactive, MCF10A rerep inactive, SW480 rerep inactive and KB-V1 cytotox inactive.
CCCCC[C@H](O)/C=C/[C@@H]1[C@H]2C/C(=C/CCCC(=O)O)O[C@H]2C[C@H]1O was read as MCF10A rerep inactive and SW480 rerep inactive.
`Cn1c(CCN2CCCC2)nc2cc(NS(=O)(=O)c3ccc(Cl)cc3)ccc21` gave KB-3-1 tox inconclusive, TSG101-PTAP inh inactive, PINK1 modulator inactive, MCF10A rerep inconclusive, SW480 rerep 20.6µM and KB-V1 cytotox inactive.
`CC1=Nc2cc(C(=O)NC(C)C)ccc2Sc2ccc(C)cc21` gave PINK1 modulator inactive.
Cc1ccc(S(=O)(=O)NCCCNS(=O)(=O)c2ccc(C)cc2)cc1 was read as KB-3-1 tox inactive, TSG101-PTAP inh inactive, PINK1 modulator inactive, MCF10A rerep inactive, SW480 rerep inactive and KB-V1 cytotox 15µM.
COc1ccc(-c2csc(NC(=O)c3ccc(S(=O)(=O)N4CCc5ccccc5C4)cc3)n2)cc1 was read as KB-3-1 tox inconclusive, TSG101-PTAP inh inactive, PINK1 modulator inactive, MCF10A rerep inconclusive, SW480 rerep inactive and KB-V1 cytotox inactive.
`COc1cc(C(=O)N/N=C/c2ccsc2C)cc(OC)c1OC` gave KB-3-1 tox 0.651µM, TSG101-PTAP inh inactive, PINK1 modulator inactive, MCF10A rerep inconclusive, SW480 rerep 0.651µM and KB-V1 cytotox 0.581µM.
For O=S(=O)(NCC(O)c1ccccc1)c1ccc(-c2ccccn2)s1 (stereo unspecified) the results were KB-3-1 tox inactive, TSG101-PTAP inh inactive, PINK1 modulator inactive, MCF10A rerep inconclusive, SW480 rerep 23µM and KB-V1 cytotox inconclusive.
`COc1ccc(-n2c(-c3ccc(Cl)cc3)c[n+]3c2CCCCC3)cc1` gave KB-3-1 tox inactive, TSG101-PTAP inh inactive, PINK1 modulator inactive, MCF10A rerep inactive, SW480 rerep inactive and KB-V1 cytotox inactive.
Cc1onc(-c2ccccc2)c1C(=O)NCCN1Cc2ccccc2OC(c2ccsc2)C1 (stereo unspecified) was read as PINK1 modulator inactive.
c1ccc(-c2cn(-c3ccccc3)c3ncnc(N4CCN(c5ccccc5)CC4)c23)cc1 was read as PINK1 modulator inactive.
Nc1c(C(=O)c2ccc(Cl)cc2)sc2c1c(=O)[nH]c(=O)n2-c1ccccc1 was read as KB-3-1 tox inactive, TSG101-PTAP inh inactive, PINK1 modulator inactive, MCF10A rerep inconclusive, SW480 rerep inactive and KB-V1 cytotox inactive.
`COc1ccc(Br)cc1/C=N/NC(=O)c1cc(OC)c(OC)c(OC)c1` gave KB-3-1 tox inactive, TSG101-PTAP inh inactive, PINK1 modulator inactive, MCF10A rerep inconclusive, SW480 rerep inconclusive and KB-V1 cytotox inactive.
Screening N#Cc1ccccc1NC(=O)CSc1nc(-c2ccccc2)cc(C(F)(F)F)c1C#N returned KB-3-1 tox inactive, PINK1 modulator inactive and KB-V1 cytotox inactive.
Cc1cc(Br)c(OCc2ccc(C(=O)N/N=C/c3ccc[nH]3)cc2)c(Br)c1 was read as KB-3-1 tox 2.6µM, TSG101-PTAP inh inactive, PINK1 modulator inactive, MCF10A rerep inconclusive, SW480 rerep 3.7µM and KB-V1 cytotox inconclusive.
CCc1nc2ccccc2c(=O)n1NC(=O)c1c(O)c2ccccc2n(CC)c1=O was read as KB-3-1 tox inconclusive, TSG101-PTAP inh inactive, PINK1 modulator inactive, MCF10A rerep inactive, SW480 rerep inactive and KB-V1 cytotox 8.2µM.
Screening CCSc1nnc(NC(=O)Nc2cccc(C)c2)s1 returned KB-3-1 tox inactive, TSG101-PTAP inh inactive, PINK1 modulator 12.6µM, MCF10A rerep inconclusive, SW480 rerep inconclusive and KB-V1 cytotox inactive.
Screening O=S(=O)(c1ccc(Cl)cc1Br)N1CCCCC1 returned KB-3-1 tox inconclusive, TSG101-PTAP inh inactive, PINK1 modulator inactive, MCF10A rerep inactive, SW480 rerep inactive and KB-V1 cytotox 18.4µM.
For NNc1nc2c(-c3ccc(F)cc3)nnn2c2ccccc12 the results were KB-3-1 tox inactive, TSG101-PTAP inh inactive, PINK1 modulator inactive, MCF10A rerep 23.1µM, SW480 rerep inconclusive and KB-V1 cytotox inactive.
Screening O=C(CCl)Nc1ccc2c(c1)OCO2 returned KB-3-1 tox 15µM, TSG101-PTAP inh inactive, PINK1 modulator inactive, MCF10A rerep inactive, SW480 rerep inconclusive and KB-V1 cytotox inconclusive.
CCOc1ccc(NC(=O)c2cnn(-c3ccc(C)c(C)c3)c2C2CCN(C(=O)OC(C)(C)C)CC2)cc1 was read as KB-3-1 tox inactive, PINK1 modulator inactive and KB-V1 cytotox inactive.
Screening Cc1ccc(NC2=C(N3CCOCC3)C(=O)c3ccccc3C2=O)cc1 returned KB-3-1 tox inactive, TSG101-PTAP inh inactive, PINK1 modulator inactive, MCF10A rerep inactive, SW480 rerep inactive and KB-V1 cytotox inconclusive.
Cc1cccc(NC(=O)CSc2nnc(NC(=O)c3ccco3)s2)c1 was read as KB-3-1 tox inactive, TSG101-PTAP inh inactive, PINK1 modulator inactive, MCF10A rerep inconclusive, SW480 rerep inactive and KB-V1 cytotox inactive.
Screening COc1ccccc1CNC(=O)CCCCn1c(=O)c2ccccc2n(CC(=O)Nc2cccc(Cl)c2)c1=O returned KB-3-1 tox inactive, PINK1 modulator inactive and KB-V1 cytotox inconclusive.
Screening O=C(Cn1c(=O)n(Cc2ccco2)c(=O)c2ccc(C(=O)NC3CCCC3)cc21)Nc1ccc(F)cc1 returned KB-3-1 tox inactive, PINK1 modulator inactive and KB-V1 cytotox inactive.
For CCCS(=O)(=O)c1c(S(=O)(=O)CCC)c2c(C)cccn2c1C(=O)OC the results were KB-3-1 tox inactive, TSG101-PTAP inh inactive, MCF10A rerep 21µM, SW480 rerep inconclusive and KB-V1 cytotox inconclusive.
Screening CCCC(=O)NC(NC(=S)Nc1ccc(N=Nc2ccccc2)cc1)C(Cl)(Cl)Cl (stereo unspecified) returned KB-3-1 tox 15µM, TSG101-PTAP inh inactive, PINK1 modulator inactive, MCF10A rerep 13µM, SW480 rerep inactive and KB-V1 cytotox 18µM.
For CC(C)C(=O)NC(=S)Nc1ccc(S(=O)(=O)Nc2ccccc2)cc1 the results were KB-3-1 tox inactive, TSG101-PTAP inh inactive, PINK1 modulator inactive, MCF10A rerep inconclusive, SW480 rerep inconclusive and KB-V1 cytotox 23.1µM.
